The values below come from PubChem BioAssay (EPA / NIEHS).

Molecules are shown by their SMILES. Active and inactive are the calls of the source. Rule for the calls: active = hit-call score of the fitted dose curve at least 0.9, where 1 is the maximum; inactive = score below 0.9.

This test is described as follows: UKN4_HCS_LUHMES_neurite_outgrowth: University of Konstanz (UKN) Leist Lab Neurite Outgrowth Assay in human LUHMES cells (UKN4) (AID 2284206). The settings on record: actives raise or lower the signal. Here is the method: UKN4_HCS_LUHMES is a cell-based, multiplexed-readout assay screening for neurite outgrowth and cell viability that uses LUHMES, a human central nervous system cell line, with measurements taken at […] after chemical dosing in a microplate: 96-well plate. UKN4, also referred to as NeuriTox, is an assay that uses LUHMES neuronal precursors as a model of dopaminergic neuronal differentiation. Following a 2-day differentiation period, cells are exposed to chemicals for 24 hr and neurite area is evaluated as a marker of neurite outgrowth using high-content imaging of cells stained with calcein AM. Cell viability is assessed using stain Hoechst H-33342.UKN4_HCS_LUHMES_neurite_outgrowth is an assay component measured from the UKN4_HCS_LHUMES assay. It is designed to make measurements of neurite outgrowth, a form of morphology reporter, as detected with Fluorescence intensity signals by HCS Fluorescent Imaging.The assay endpoint UKN4_HCS_LUHMES_neurite_outgrowth was analyzed with bidirectional fitting relative to DMSO as the negative control and baseline of activity. Using a type of morphology reporter, gain or loss-of-signal activity can be used to understand developmental effects. To generalize the intended target to other relatable targets, this assay endpoint is annotated to the neurodevelopment intended target family, where the subfamily is neurite outgrowth.
Proliferating LUHMES cells are seeded in proliferation medium for 24 hours. Day 0: Medium is changed from proliferation medium to differentiation medium. Day 2: Cell number reaches about 30-40 Mio per T175 flask. Cells are trypsinized and replated onto 96-well plates (30000 cells/well in 90 ul) in differentiation medium without cAMP and GDNF. At about 30 min - 2 hours after seeding, when cells have attached, the compounds are added (10 ul of each dilution; total volume 100 ul). Day 3: 23.5 h after toxicant treatment, cells are live-stained with H-33342 and calcein-AM and incubated for 30 min. After 24 h of treatment (including staining), the cells are imaged using a high-content microscope (Cellomics).
Regarding `C/C(=C/C=C/[C@@H](C)C(=O)O)[C@H]1CN[C@H](C(=O)O)[C@H]1CC(=O)O`, the result was inactive.
Turning to `Clc1cc(Cl)c(-c2cc(Cl)c(Cl)c(Cl)c2Cl)cc1Cl`, the AC50 (commonly the concentration giving half of the maximal activity seen) was 14.2 µM (active).
With `CC1(C)[C@H](C(=O)O[C@H](C#N)c2cccc(Oc3ccccc3)c2)[C@@H]1C=C(Br)Br`, the molecule was classed as inactive.
Regarding `[CH3][Hg][Cl]`, the AC50 is 0.164 µM (active).
On to `C[n+]1ccc(-c2cc[n+](C)cc2)cc1`, for which the AC50 is 189 µM (active).
As to `CC(=O)[O-].CC(=O)[O-].O.O.O.[Pb+2]`, the outcome was inactive.
With `CNC(C)Cc1ccc2c(c1)OCO2` (centres undefined), the molecule was classed as inactive.
For the molecule `CC1(C)C(C=C(Cl)Cl)[C@H]1C(=O)O[C@H](C#N)c1cccc(Oc2ccccc2)c1` (some centres undefined), the call was inactive.
As for `CP(=O)(O)CCC(N)C(=O)O` (centres undefined), the molecule was called inactive.
In the case of `C[n+]1ccc(-c2ccccc2)cc1`, the AC50 was 2.69 µM (active).
On the same count and under the same terms, the value for `CNC1(c2ccccc2Cl)CCCCC1=O` (centres undefined) was 34.1 µM (active).
For the molecule `CN1CC=C(c2ccccc2)CC1`, the outcome was inactive.
Take `CN[C@@H](C)Cc1ccccc1`: the call was inactive.
For `[O-][Cl+3]([O-])([O-])O`, the outcome was inactive.
Consider `[CH3][Sn]([CH3])([CH3])[Cl]`, for which the AC50 is 2.5 µM (active).
For the molecule `CC(C)CC(C)c1sccc1NC(=O)c1cn(C)nc1C(F)(F)F` (centres undefined), the AC50 was 73.1 µM (active).
Same read-out and setting: under `O=[As](O)(O)O` stands 74.5 µM (active); under `Brc1ccc(Oc2ccc(Br)cc2Br)c(Br)c1`, 21.8 µM (active).
For the molecule `CC(=O)Oc1ccc2c3c1O[C@H]1[C@@H](OC(C)=O)C=C[C@H]4[C@@H](C2)N(C)CC[C@@]341`, the molecule was called inactive.
For the molecule `O=C1N[C@@H]2C(=C[C@H](O)[C@@H](O)[C@H]2O)c2cc3c(c(O)c21)OCO3`, the AC50 was 0.0456 µM (active).
`COC(=O)[C@H]1[C@@H](OC(=O)c2ccccc2)C[C@@H]2CC[C@H]1N2C`: the result was inactive.
`CN1CC[C@]23c4c5ccc(O)c4O[C@H]2[C@@H](O)C=C[C@H]3[C@H]1C5`: the outcome was inactive.
Take `[Cd+2].[Cl-].[Cl-]`: the AC50 was 6.25 µM (active).
On to `Brc1ccc(Oc2cc(Br)c(Br)cc2Br)c(Br)c1`, for which the AC50 was 13.4 µM (active).
